Compounds with a hit are over-represented: about 2.9% of the library has one in this group of screens.
Granule exo inh = LAMP-1 surface exposure blockers, TALL-104 cells – cell-based, flow cytometry, MLPCN library, primary screen; TALL-104 LAMP-1 surface exposure; cells stimulated with thapsigargin and PMA; inhibition, % at 10 µM; 360,000 tested, 0.66% active;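 active = inhibition above about 55%, limit read from the data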
GRK2 inh = compounds blocking aptamer binding on GRK2 – biochemical, human GRK2, bead flow cytometry, HTS, primary screen. inhibition of aptamer binding, % at 10 µM. 330,000 tested, 0.59% active. Beta-adrenergic receptor kinase 1 (Homo sapiens), P25098. FAM-aptamer displacement from GRK2;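 active = inhibition of aptamer binding above 40%, roughly 3 SD of noise, on plates passing a quality check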;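 note: median bead fluorescence of bound FAM aptamer so fluorescent compounds give negative values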
Target sequence (P25098 whole entry, looked up): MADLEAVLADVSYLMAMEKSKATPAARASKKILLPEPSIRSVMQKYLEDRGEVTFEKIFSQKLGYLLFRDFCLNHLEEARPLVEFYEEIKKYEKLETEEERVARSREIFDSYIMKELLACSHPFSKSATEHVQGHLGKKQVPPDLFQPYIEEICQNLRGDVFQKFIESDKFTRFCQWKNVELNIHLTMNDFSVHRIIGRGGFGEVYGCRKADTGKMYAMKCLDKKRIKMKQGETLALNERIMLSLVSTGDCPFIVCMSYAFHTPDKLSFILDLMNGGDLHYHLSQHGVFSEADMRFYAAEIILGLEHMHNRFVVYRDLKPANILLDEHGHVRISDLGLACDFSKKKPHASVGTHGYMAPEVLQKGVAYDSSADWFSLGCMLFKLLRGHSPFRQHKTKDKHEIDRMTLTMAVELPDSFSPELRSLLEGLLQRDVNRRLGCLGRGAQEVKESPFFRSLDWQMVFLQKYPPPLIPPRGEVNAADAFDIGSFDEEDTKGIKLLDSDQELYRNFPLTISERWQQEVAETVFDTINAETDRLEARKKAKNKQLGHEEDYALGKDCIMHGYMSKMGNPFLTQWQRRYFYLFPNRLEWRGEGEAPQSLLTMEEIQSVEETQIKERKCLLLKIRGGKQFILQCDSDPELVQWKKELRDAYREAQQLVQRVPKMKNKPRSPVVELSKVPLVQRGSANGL
NadD block = inhibitors of S. aureus NadD, primary screen, biochemical, colorimetric, uHTS; Nicotinate-nucleotide adenylyltransferase NadD (Staphylococcus aureus N315); purified NadD enzyme, colorimetric absorbance read-out; inhibition, % at 20 µM; 360,000 tested, 0.78% active; AID 602399, 2012; in the data active = inhibition above about 26%
PP1 inh = PP1-alpha phosphatase inhibitors, primary screen, counter-screen for PP5 inhibitor project, biochemical, fluorescence, OMFP substrate, single point; inhibition, % at 6.7 µM; AID 2235, 2010; 320,000 tested, 0.9% active; Serine/threonine-protein phosphatase PP1-alpha catalytic subunit (Homo sapiens), P62136; purified PP1alpha;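 active = inhibition above the mean inhibition of all tested compounds plus 3 SD, computed separately for each screening campaign, cut at about 15% in these data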
Beta2AR agonist = beta2AR agonists driving receptor internalization, primary screen, cell-based, FAP fluorogen, flow cytometry | 340,000 tested, 0.43% active | AID 504454, 2011 | Am2.2-beta2AR cells | Beta-2 adrenergic receptor (Homo sapiens), P07550 | response, % (test concentration not listed);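 active = response above a set limit, near 3 SD of response in nonfluorescent compounds, cut at about 42% in these data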
Starred values were filed as active, the others as inactive; i = inactive; . = no result shown.

SMILES | Granule exo inh | GRK2 inh | NadD block | PP1 inh | Beta2AR agonist
CCOc1ccc(C2/C(=C(\O)c3ccc(OC)c(OC)c3)C(=O)C(=O)N2c2cc(C)on2)cc1OC (configuration not stated) | -4 | 0 | 9 | 0 | 1
COc1cccc2c1NC(C(=O)O)C1CC=CC21 (configuration not stated) | -3 | 100* | 30 | 37* | 7
CCCCn1c(SCC(N)=O)nc2sc3c(c2c1=O)CCC3 | -2 | 4 | -2 | 2 | -14
Cc1cc(O)c(C(=O)/C=C/c2ccc(Cl)cc2)c(=O)o1 | -10 | 1 | 15 | 17* | 10
O=C(NCCN1CCOCC1)/C(=C/c1ccco1)NC(=O)c1ccccc1 | -2 | 4 | 1 | -3 | -4
CCN(CC)CCCN(C(=O)c1cccs1)c1nc(-c2ccc(OC)cc2)cs1 | -7 | 0 | -3 | 1 | 2
Cn1c(O)c(N=NC(=S)Nc2ccccc2F)c2cc(S(=O)(=O)N3CCOCC3)ccc21 | 4 | . | 20 | . | 10
COc1ccc(OC)c(Nc2nc(-c3sc(N)nc3C)cs2)c1 | -2 | 2 | 32* | 4 | 1
Cc1ccccc1SC1CCN(Cc2nc(C3CC3)no2)CC1 | -10 | 0 | -1 | -3 | 4
C[C@H]1[C@H](C)CC[C@]2(C(=O)O)CC[C@]3(C)C(=CC[C@@H]4[C@@]5(C)CC[C@H](O)C(C)(C)[C@@H]5CC[C@]43C)[C@H]12 | 4 | 1 | 47* | 0 | 15
O=C1NC(=Nc2ccccc2)S/C1=C\C=C\c1ccco1 | -2 | 6 | 29 | 8 | -5
N#CCN1CCN(CC(=O)Nc2ccc(OCc3ccccc3)cc2)CC1 | 0 | 0 | 3 | -6 | 42*
CC(/C=N/N1CCN(c2ccccn2)CC1)=C\c1ccccc1 | 76* | 0 | 10 | -2 | -4
O=C(CSc1nnc(Nc2ccccc2F)s1)NCc1ccco1 | -2 | . | 6 | . | 11
N#C/C(=C(/O)c1ccc([N+](=O)[O-])cc1)c1nc2ccccc2[nH]1 | -3 | 1 | 10 | -3 | 5
COc1cc(/C=N/N=C(N)N)ccc1OCc1ccccc1Cl | 4 | 0 | -2 | 14 | 54*
CCc1ccccc1NC(=O)c1ccc(CN2CCC(Cc3ccccc3)CC2)cc1 | 6 | 6 | 4 | 5 | 20
O=C(/C=C/c1ccc(-c2ccccc2)o1)c1ccccc1 | 78* | 5 | 7 | 1 | 3
O=C(O)COc1ccccc1C(Nc1cccnc1)c1cc(Cl)c2cccnc2c1O (configuration not stated) | -5 | . | 37* | . | 4
COCCCn1c(-c2ccsc2)nc2c1c(=O)[nH]c(=O)n2Cc1ccccc1 | 2 | 2 | -3 | 4 | -14
COc1cc(NC(=O)COc2cc3oc(=O)cc(C)c3cc2Cl)cc(OC)c1OC | -2 | 0 | -10 | -5 | 46*
Cc1ccnc(NS(=O)(=O)c2ccc(N3C(=O)c4ccccc4C3=O)cc2)n1 | 0 | 0 | 1 | -4 | -1
C/C(=N\NC(=O)COc1ccc(C(C)(C)C)cc1)c1ccc(-n2ccnc2)cc1 | 1 | 0 | 22 | 15* | -10
Cc1cc(C)cc(OCC(=O)Nc2ccc3c(c2)C(=O)c2ccccc2C3=O)c1 | 0 | 0 | 31* | 0 | 3
CCSC1(SCC)N=C(N)C2(C#N)C(c3ccc(F)cc3)C12C#N (configuration not stated) | 69* | 1 | -4 | -1 | 25
SMILES | Granule exo inh | GRK2 inh | NadD block | PP1 inh | Beta2AR agonist
Cc1cc(NS(=O)(=O)c2ccc(NC(=O)c3cnc(Cl)c(Cl)c3)cc2)nc(C)n1 | -2 | 0 | 3 | 1 | -11
CSc1ccc(S(=O)(=O)NCc2ccc(Cl)cc2Cl)cc1 | 100* | 3 | -11 | 1 | -2
COC(=O)C[C@@H]1CC[C@H](NC(=O)c2cnccn2)[C@@H](CO)O1 | -15 | . | . | . | .
CC(C)Cc1csc(NC(=O)c2ccc(Br)cc2)c1C(=O)O | -4 | 1 | -6 | -1 | 3
CCOC(=O)C1=C(C)NC(=O)NC1c1ccco1 (configuration not stated) | 1 | 4 | 13 | -2 | 6
C=CCCC(=O)N1C[C@H]2CON(C)[C@H]2C[C@H]1c1cccc(N2CCOCC2)c1 | 2 | . | 2 | . | .

Compound activity from PubChem.
